Source: PubChem BioAssay (NCATS)
Inconclusive results are not listed. Where a call stands in place of a potency, no number is given. Values without a mark were called inactive. Calls of active or inactive are those of the source. Calls come from the whole dose curve; as a rule, active = well fitted curve in the direction sought with a large enough effect; inconclusive = small, poorly fitted or top-dose-only effect, or another doubt; inactive = no such curve, though single readings can be large; an effect the other way counts as inactive or inconclusive.

What was measured:
[1] = tested on: Zika virus NS2B-NS3 protease; assay: Primary screen GU AMC qHTS for Zika virus inhibitors (AID 1347154); note: nearly all actives have a fitted effect of over 70% in size; note: potency is the fitted concentration of half-maximal effect
Outline: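 Fluorogenic AMC-substrate cleavage by noncovalent NS2B-NS3 protease complex (25 nM, pH 8.0 Tris buffer with Tween 20) followed for 15 minutes at room temperature (~20% conversion). Percent inhibition from ex340/em450 signal change, fitted by 4-parameter Hill equation.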

[2] = target: Lysine-specific demethylase 5B (Homo sapiens) (UniProt Q9UGL1); assay: Optimization screen for KDM5B Histone Demethylases FDH coupled qHTS against the LOPAC library (AID 1347166)
Outline: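 KDM5BDeltaAP (200nM final) preincubated 10 min with compound, then 12.5uM H3K4Me3, 25uM a-ketoglutarate, ascorbate, Fe(II), NAD+ and FDH added; 50mM HEPES pH 7.5, 0.01% Tween-20. NADH fluorescence (340/450 nm) change over 30 min, room temperature.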

[3] = tested on: Zika virus NS2B-NS3 protease (linked construct); assay: Confirmatory screen NINDS AMC qHTS for Zika virus inhibitors (AID 1347152); note: nearly all actives have a fitted effect of over 70% in size; note: potency is the fitted concentration of half-maximal effect
Outline: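 Concentration-response confirmation used the NINDS linked protease (NS2B hydrophilic domain joined to NS3 protease domain), 1 nM, with a 15-min compound preincubation. Substrate, Nle-KRR-AMC at 10 microM, was read by UV fluorescence before and after 15 min.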

[4] = Confirmatory screen GU Rhodamine qHTS for Zika virus inhibitors qHTS (AID 1347157); note: potency is the fitted concentration of half-maximal effect; nearly all actives have a fitted effect of over 70% in size
Outline: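 In dose–response format, inhibition of unlinked protease (25 nM) was measured with 1.5 microM bis-peptide Rhodamine110 substrate. Aprotinin served as the intraplate control.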

[5] = tested on: Zika virus NS2B-NS3 protease (unlinked complex); assay: Primary screen GU Rhodamine qHTS for Zika virus inhibitors: Unlinked NS2B-NS3 protease assay (AID 1347159); note: nearly all actives have a fitted effect of over 60% in size; note: potency is the fitted concentration of half-maximal effect
Outline: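 A qHTS format was used, with compound concentrations ranging up to 114 microM. Each compound was preincubated with 25 nM NS2B-NS3 protease, and the substrate was then added at 1.5 microM. Curves were fitted with a 4-parameter Hill model.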

[6] = tested on: Zika virus NS2B-NS3 protease (linked construct); assay: Primary screen NINDS Rhodamine qHTS for Zika virus inhibitors (AID 1347160); note: nearly all actives have a fitted effect of over 55% in size; note: potency is the fitted concentration of half-maximal effect
Outline: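 Kinetic fluorescence (Ex 480 nm, Em 540 nm) over 15 min with 1.5 microM Rhodamine110 peptide and 25 nM linked protease.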

[7] = Confirmatory screen NINDS Rhodamine qHTS for Zika virus inhibitors (AID 1347161); note: potency is the fitted concentration of half-maximal effect; nearly all actives have a fitted effect of over 60% in size
Outline: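 Aprotinin served as in-plate control. Conditions: 25 nM linked NS2B-NS3, pH 8.0 Tris buffer, titrated compounds, 15 min preincubation and 15 min reaction with 1.5 microM Rhod110 substrate at room temperature.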

[8] = tested on: Zika virus NS2B-NS3 protease (linked); assay: 384 well plate NINDS AMC confirmatory qHTS for Zika virus inhibitors (AID 1347163); details: Recombinant NS2B-NS3 protease, Ac-VKTGKR-AMC fluorescence; note: potency is the fitted concentration of half-maximal effect; nearly all actives have a fitted effect of over 50% in size
Outline: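 Linked protease 5/30/60 nM final; cpds up to 1 mM final, ~15 min preinc. Substrate Ac-VKTGKR-AMC 30 microM final. RT, dark, 25 min; FI ex 355/em 460; normalized to no-enzyme/no-inhibitor ctrls.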

[9] = tested on: Zika virus NS2B-NS3 protease (linked construct); assay: 384 well plate NINDS Rhodamine confirmatory qHTS for Zika virus inhibitors (AID 1347164); note: nearly all actives have a fitted effect of over 65% in size; note: potency is the fitted concentration of half-maximal effect
Outline: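 Cleavage of Ac-LKRR-Rhodamine 110 (10 microM final) by linked protease (final 5, 30 or 60 nM) was followed as fluorescence at 485/538 nm after 25 min, room temperature, dark. Compounds preincubated ~15 min.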

[10] = Vero cells viability qHTS for Zika virus inhibitors (AID 1347167)
Outline: (§1)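 Compounds were tested in concentration series on cells grown in DMEM containing 4% FBS. After 24 to 48 hours, cellular ATP was measured by luminescence with CellTiter Glo.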

[11] = HepG2 cells viability qHTS for Zika virus inhibitors (AID 1347168)
Outline: as §1

[12] = tested on: Zika virus NS2B-NS3 protease (unlinked complex); assay: Confirmatory screen GU AMC qHTS for Zika virus inhibitors (AID 1347153); note: nearly all actives have a fitted effect of over 70% in size;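 for potency: enzyme at 25 nM with substrate at 10 µM below its Km of 18.3 µM; potency is the fitted concentration of half-maximal effect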
Outline: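 Fluorescence change (ex 340/em 450 nm) over 15 min, ~20% substrate conversion, normalized to no-inhibitor and no-enzyme controls, then Hill-fitted. Unlinked protease at 25 nM; AMC peptide 10 µM.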

[13] = Tertiary RLuc qRT-PCR qHTS assay for Zika virus inhibitors (AID 1347169); note: top concentration of the series differs between compounds; nearly all actives have a fitted effect of over 55% in size
Outline: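 Inhibition of ZIKV-RLuc replication in Vero cells, read as Renilla luminescence 1-1.5 hrs after live-cell substrate addition, following 48-72 hrs infection at MOI 1-2 in presence of compound.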

[14] = OV-KATE Cancer Cell Toxicity qHTS against the NCATS CANVASS Library (AID 1347345)
Outline: (§2)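 Following a 4 h pre-incubation of 1000 seeded cells, compounds were pinned in an 11-pnt dilution series and left for 72 h; viability then came from CellTiter-Glo.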

[15] = HPAF-II Cancer Cell Toxicity qHTS against the NCATS CANVASS Library (AID 1347346); note: series mostly up to about 38 µM; nearly all actives have a fitted effect of over 55% in size
Outline: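 HPAF-II cells were seeded at 1000 cells/well, allowed to settle for 4 h at 37 degrees C, then exposed to compounds in an 11-point series for 72 h. Viability was read by CellTiter-Glo luminescence.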

[16] = UWB1.289 Cancer Cell Toxicity qHTS against the NCATS CANVASS Library (AID 1347347); note: series mostly up to about 38 µM; nearly all actives have a fitted effect of over 60% in size
Outline: as §2

[17] = OV-SAHO Cancer Cell Toxicity qHTS against the NCATS CANVASS Library (AID 1347348); note: series mostly up to about 38 µM; nearly all actives have a fitted effect of over 55% in size
Outline: as §2

[18] = Panc-1005 Cancer Cell Toxicity qHTS against the NCATS CANVASS Library (AID 1347349); note: series mostly up to about 38 µM; nearly all actives have a fitted effect of over 60% in size
Outline: as §2

[19] = SW1088 Cancer Cell Toxicity qHTS against the NCATS CANVASS Library (AID 1347350); note: series mostly up to about 38 µM; nearly all actives have a fitted effect of over 75% in size
Outline: as §2

Sequence of Lysine-specific demethylase 5B (Homo sapiens) (Q9UGL1 whole entry, looked up): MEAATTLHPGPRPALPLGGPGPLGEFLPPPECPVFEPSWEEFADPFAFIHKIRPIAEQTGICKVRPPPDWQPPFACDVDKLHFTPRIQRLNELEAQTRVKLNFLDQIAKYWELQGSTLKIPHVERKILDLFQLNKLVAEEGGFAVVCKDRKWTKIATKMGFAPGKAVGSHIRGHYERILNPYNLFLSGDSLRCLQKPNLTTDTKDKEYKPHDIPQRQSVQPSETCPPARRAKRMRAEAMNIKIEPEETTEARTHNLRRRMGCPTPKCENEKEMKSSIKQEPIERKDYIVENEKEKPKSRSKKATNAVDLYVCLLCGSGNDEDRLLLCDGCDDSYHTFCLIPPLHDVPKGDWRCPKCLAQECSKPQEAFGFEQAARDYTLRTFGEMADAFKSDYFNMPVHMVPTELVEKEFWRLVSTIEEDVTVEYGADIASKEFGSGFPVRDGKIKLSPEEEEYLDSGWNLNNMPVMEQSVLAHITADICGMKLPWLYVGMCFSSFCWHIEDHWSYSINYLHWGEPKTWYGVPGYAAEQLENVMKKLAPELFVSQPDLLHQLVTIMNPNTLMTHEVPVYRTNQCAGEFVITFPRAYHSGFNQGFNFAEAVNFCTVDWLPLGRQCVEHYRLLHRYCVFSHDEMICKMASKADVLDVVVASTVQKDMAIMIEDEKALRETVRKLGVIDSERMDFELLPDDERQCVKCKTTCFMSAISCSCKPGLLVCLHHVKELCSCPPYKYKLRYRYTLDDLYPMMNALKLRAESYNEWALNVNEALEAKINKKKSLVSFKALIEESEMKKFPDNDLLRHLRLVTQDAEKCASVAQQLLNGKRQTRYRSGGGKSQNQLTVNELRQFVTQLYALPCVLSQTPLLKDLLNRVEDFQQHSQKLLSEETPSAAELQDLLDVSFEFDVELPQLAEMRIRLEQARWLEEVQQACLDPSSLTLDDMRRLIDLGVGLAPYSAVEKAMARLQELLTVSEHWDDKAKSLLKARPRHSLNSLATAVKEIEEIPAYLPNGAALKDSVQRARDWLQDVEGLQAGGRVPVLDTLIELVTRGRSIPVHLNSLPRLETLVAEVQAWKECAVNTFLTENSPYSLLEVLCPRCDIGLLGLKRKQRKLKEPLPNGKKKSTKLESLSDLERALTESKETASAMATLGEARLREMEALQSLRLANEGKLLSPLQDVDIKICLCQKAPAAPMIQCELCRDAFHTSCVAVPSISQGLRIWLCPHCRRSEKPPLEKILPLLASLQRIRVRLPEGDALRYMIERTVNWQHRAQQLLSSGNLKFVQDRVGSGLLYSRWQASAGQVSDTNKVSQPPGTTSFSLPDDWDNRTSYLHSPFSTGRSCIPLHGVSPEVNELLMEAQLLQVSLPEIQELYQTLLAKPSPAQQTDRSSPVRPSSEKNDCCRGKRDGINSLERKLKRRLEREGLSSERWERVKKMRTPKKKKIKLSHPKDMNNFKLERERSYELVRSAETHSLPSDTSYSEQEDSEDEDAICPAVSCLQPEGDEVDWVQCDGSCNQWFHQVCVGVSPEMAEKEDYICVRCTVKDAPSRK

## Cc1[nH]c2ccc(O)cc2c1CCN
[1]
  Potency: inactive

## CCNC(=O)[C@H]1O[C@@H](n2cnc3c(N)ncnc32)[C@H](O)[C@@H]1O
[1]
  Potency: inactive
[2]
  Potency: inactive

## CCCCCOc1cc2c(cc1-c1cc(/C=C/C(=O)O)ccc1O)C(C)(C)CCC2(C)C
[3]
  Potency: 9.87 µM (active)
[4]
  Potency: 1.75 µM (active)
[5]
  Potency: 2.51 µM (active)
[6]
  Potency: 3.16 µM (active)
[7]
  Potency: 2.21 µM (active)
[8]
  Potency: 25.1 µM (active)
[9]
  Potency: inactive
[10]
  outcome: inactive
[11]
  outcome: inactive

## CCCN(CCC)CCc1ccc(O)c(O)c1
[1]
  Potency: inactive

## CC(C)(C)c1cc(C=C(C#N)C#N)cc(C(C)(C)C)c1O
[1]
  Potency: inactive
[2]
  Potency: inactive

## CN(C(=O)Cc1ccc(Cl)c(Cl)c1)C(CN1CCCC1)c1cccc(OCC(=O)O)c1 (centres undefined)
[1]
  Potency: inactive
[2]
  Potency: inactive

## C=C(C)[C@H]1O[C@H]2CC[C@@]3(C)[C@@](O)(CC[C@H]4[C@@H]5OC(C)(C)[C@H]6C[C@@H]7C(=C)Cc8c(Cl)cc9[nH]c(c5c9c8[C@@]76O)[C@@]43C)[C@]23O[C@@H]3[C@H]1O
[1]
  Potency: inactive
[5]
  Potency: inactive
[6]
  Potency: inactive

## O=c1ccc2[nH]cc(C3=CCNCC3)c2[nH]1
[3]
  Potency: 24.1 µM (active)
[12]
  Potency: 24.1 µM (active)
[1]
  Potency: 26.7 µM (active)
[7]
  Potency: 44.1 µM (active)
[10]
  outcome: inactive
[11]
  outcome: inactive
[13]
  Potency: inactive

## CC(N)Cc1c[nH]c2ccc(O)cc12 (centres undefined)
[1]
  Potency: inactive
[2]
  Potency: inactive

## NCCc1c[nH]c2ccc(C(N)=O)cc12
[1]
  Potency: inactive

## N#CC(C#N)=Cc1cc(O)c(O)c(O)c1
[1]
  Potency: inactive

## NC(N)=NOCC[C@H](N)C(=O)O
[1]
  Potency: inactive
[2]
  Potency: inactive

## O=c1c2ccccc2[se]n1-c1ccccc1
[1]
  Potency: inactive

## Cc1cc(C)cc(C(=O)OC2C[C@H]3CC[C@@H](C2)N3C)c1 (some centres undefined)
[1]
  Potency: inactive

## CN1C2CCC1CC(OC(c1ccccc1)c1ccccc1N)C2 (centres undefined)
[1]
  Potency: inactive
[2]
  Potency: inactive

## CC(Cc1ccc(OCC(=O)O)cc1)NCC(O)c1cccc(Cl)c1 (centres undefined)
[1]
  Potency: inactive
[2]
  Potency: inactive

## c1ccc2c(N3CCNCC3)cccc2c1
[1]
  Potency: inactive

## CCCN(CCC)CCc1c[nH]c2ccc(C(N)=O)cc12
[1]
  Potency: inactive

## C[N+](C)(C)CC#CCN1CCCC1=O
[1]
  Potency: inactive
[2]
  Potency: inactive

## C[N+](C)(C)CC#CCOC(=O)Nc1cccc(Cl)c1
[1]
  Potency: inactive
[2]
  Potency: inactive

## CN1CCC(c2c[nH]c3ccc(O)cc23)CC1
[1]
  Potency: inactive
[2]
  Potency: inactive

## C[CH2][Hg][S]c1ccccc1C(=O)O
[1]
  Potency: inactive

## CN1CC[C@@]2(C)c3cc(OC(=O)Nc4ccccc4)ccc3N(C)[C@@H]12
[1]
  Potency: inactive

## C[N+]1(C)CCOC(O)(c2ccc(-c3ccc(C4(O)C[N+](C)(C)CCO4)cc3)cc2)C1 (centres undefined)
[1]
  Potency: inactive
[2]
  Potency: inactive

## CC(N)Cc1c[nH]c2ccc(OCc3cccs3)cc12 (centres undefined)
[1]
  Potency: inactive
[2]
  Potency: inactive

## CO[C@H]1CC=C2CCN3CCC4=C(CC(=O)OC4)[C@]23C1
[1]
  Potency: inactive
[2]
  Potency: inactive

## O=[N+]([O-])c1ccc2nc(N3CCNCC3)ccc2c1
[1]
  Potency: inactive
[2]
  Potency: inactive

## CP(=O)(O)C1=CCNCC1
[1]
  Potency: inactive
[2]
  Potency: inactive

## CN1c2ccccc2C(NCCCCCCC(=O)O)c2ccc(Cl)cc2S1(=O)=O (centres undefined)
[1]
  Potency: inactive

## NCC(CP(=O)(O)O)c1ccc(Cl)cc1 (centres undefined)
[1]
  Potency: inactive
[2]
  Potency: inactive

## COc1ccc2[nH]cc(CCN)c2c1
[1]
  Potency: inactive
[6]
  Potency: inactive
[2]
  Potency: inactive
[14]
  outcome: inactive
[15]
  outcome: inactive
[16]
  outcome: inactive
[17]
  outcome: inactive
[18]
  outcome: inactive
[19]
  outcome: inactive

## Cc1cccc(C(C)c2cnc[nH]2)c1C (centres undefined)
[1]
  Potency: inactive

## C[C@@]1(C(=O)O)CC[C@]2(C)CC[C@]3(C)C4=CC(=O)c5cc(O)c(O)cc5[C@]4(C)CC[C@@]3(C)[C@@H]2C1
[3]
  Potency: inactive
[12]
  Potency: inactive
[4]
  Potency: 2.42 µM (active)
[5]
  Potency: 3.98 µM (active)
[6]
  Potency: 7.94 µM (active)
[7]
  Potency: 1.36 µM (active)
[8]
  Potency: 56.2 µM (active)
[9]
  Potency: 1.12 µM (active)
[10]
  outcome: inactive
[11]
  outcome: inactive
[13]
  Potency: inactive

## CCCSP(=O)(OCC)SCCC
[1]
  Potency: inactive
